sPLA2-III inh = Inhibits HGIII-sPLA2 liposome hydrolysis, primary screen. Q9NZ20. QFRET BODIPY PC-A2 liposome hydrolysis, fluorescence. inhibition, % at 12.2 µM. actives 0.56% (n = 370,000). AID 743126;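 active = inhibition above mean plus 3 SD of compounds lying within the high and low control bounds, cut at about 19% in these data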
ADAM17 inh = ADAM17 inhibition, QFRET primary screen; AID 720648; P78536; recombinant ADAM17, EDANS/DABCYL FRET peptide cleavage; actives 0.83% (n = 370,000); inhibition, % at 6.95 µM;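 active = inhibition above the mean of compounds lying between control limits plus 3 SD, set per campaign, cut at about 8.5% in these data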
Target sequence (P78536 215-824 limits assumed): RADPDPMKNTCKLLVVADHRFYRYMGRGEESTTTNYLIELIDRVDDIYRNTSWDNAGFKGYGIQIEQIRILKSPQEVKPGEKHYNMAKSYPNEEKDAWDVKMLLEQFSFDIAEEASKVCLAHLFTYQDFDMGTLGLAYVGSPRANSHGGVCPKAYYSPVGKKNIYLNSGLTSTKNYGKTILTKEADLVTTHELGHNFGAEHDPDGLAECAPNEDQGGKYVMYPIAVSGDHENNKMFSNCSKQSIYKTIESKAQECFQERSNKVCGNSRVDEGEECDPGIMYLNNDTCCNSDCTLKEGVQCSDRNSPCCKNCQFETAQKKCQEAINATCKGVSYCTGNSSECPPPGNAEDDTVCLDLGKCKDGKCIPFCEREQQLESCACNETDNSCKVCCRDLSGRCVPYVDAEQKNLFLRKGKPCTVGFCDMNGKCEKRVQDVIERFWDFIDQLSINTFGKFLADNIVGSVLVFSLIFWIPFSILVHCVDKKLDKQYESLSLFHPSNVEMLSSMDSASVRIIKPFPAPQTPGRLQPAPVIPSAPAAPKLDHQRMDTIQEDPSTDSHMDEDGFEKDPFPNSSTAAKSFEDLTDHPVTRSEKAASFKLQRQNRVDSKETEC
GRIN3A LBD mod = NR3A (human) ligand-binding domain modulation; NR3A LBD differential scanning fluorimetry, Tm shift; 0% = protein alone, 100% = glycine-bound protein; Tm shift relative to glycine control, % at 25 µM; actives 2.5% (n = 340,000); AID 1259313;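 active = melting temperature shift of at least 10% of the positive control shift, at one fixed dose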
ADAM10 inh = inhibitors of human ADAM10 | O14672 | recombinant ADAM10, EDANS/DABCYL FRET peptide cleavage, 3 h | inhibition, % at 7 µM | actives 0.62% (n = 370,000);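 active = inhibition above a per-campaign cutoff equal to the mean of compounds falling between control-based bounds plus 3 SD, cut at about 20% in these data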
FAS TE block = FAS thioesterase (human) inhibition. recombinant FAS-TE, OMFH fluorogenic substrate, fluorescence endpoint. P49327. inhibition, % at 15 µM. AID 602261. actives 0.67% (n = 360,000);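 active = compounds whose normalised, plate-corrected inhibition of enzyme fluorescence in the single-dose primary screen is 50% or more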
sPLA2 confirm = human GIII-sPLA2 inhibition, confirmation. shares compounds with sPLA2-III inh. recombinant hGIII-sPLA2, BODIPY PC-A2 QFRET fluorescence. inhibition, % at 12.2 µM. actives 34% (n = 2,000);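 active = mean inhibition across triplicates above the hit cutoff set in the earlier primary screen, cut at about 19% in these data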
BODIPY interf = 535nm fluorescence interference, HGIII-sPLA2 counter-screen; BODIPY FL product fluorescence interference, QFRET; actives 8.5% (n = 2,000); inhibition, % at 12.2 µM; AID 743282; shares compounds with sPLA2-III inh;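 active = average inhibition above the solvent-only control mean plus 3 SD, cut at about 6% in these data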
535nm interf DR = 535nm optical interference dose response, HGIII-sPLA2 counter-screen | shares compounds with sPLA2-III inh | BODIPY FL product fluorescence interference, cell-free | IC50, µM | 240 tested, under 10 active;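 active = IC50 at or below 10 µM; inactive = IC50 above 10 µM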
Each line names hits and unclear results; the compound was inactive in the other large screens (follow-up assays come after a bar, where shown). Rows were chosen to be rich in hits. Some 4.3% of all compounds tested hit in one or more screens of this group.

COc1ccc(NC(=O)c2ccc(NC(=O)C(C)C)cc2)c([N+](=O)[O-])c1	sPLA2-III inh 20.0 | sPLA2 confirm inactive | BODIPY interf inactive
O=C(C1CCC1)n1ccc2ccc(-c3ccc4ccn(Cc5ccccc5)c4c3)cc21	none (no result: GRIN3A LBD mod, FAS TE block)
NC(=O)c1ccccc1[N+](=O)[O-]	none
CCC[C@H]1[C@@H](OC(=O)N2CCN(c3ccccc3)CC2)CC[C@@]23CCCN2C(=O)CCC[C@@H]13	none (no result: GRIN3A LBD mod, FAS TE block)
COc1ccc(N(C(=O)c2cccc(OC)c2OC)C2C=CS(=O)(=O)C2)cc1 (configuration not stated)	sPLA2-III inh 24 | sPLA2 confirm inactive | BODIPY interf inactive
CC(C)CCNC(=S)Nc1ccc2nc3n(c(=O)c2c1)CCCCC3	sPLA2-III inh 20 | sPLA2 confirm inactive | BODIPY interf inactive
CN(C)[C@@H]1CCN(c2cccc3c2S(=O)(=O)N2CC[C@H](C2)O3)C1	none (no result: GRIN3A LBD mod, FAS TE block)
O=C(NC(=S)NNC(=O)c1ccccc1O)c1cccs1	sPLA2-III inh 30 | sPLA2 confirm 30 | BODIPY interf inactive | 535nm interf DR inactive
Cc1cc(=O)oc(C)c1C(=O)Nc1ccccc1F	sPLA2-III inh 26 | sPLA2 confirm inactive | BODIPY interf inactive
Cc1c(C)n(CCC#N)c2ccccc12	sPLA2-III inh 20.6 | sPLA2 confirm inactive | BODIPY interf inactive
COc1ccc(N2C(=O)c3n[nH]c(C(C)C)c3C2c2ccc(F)cc2)cc1 (configuration not stated)	none (no result: GRIN3A LBD mod, FAS TE block)
CCNC(=S)NNC(=O)c1cccc(Br)c1	sPLA2-III inh 22 | sPLA2 confirm 33 | BODIPY interf inactive
CN1/C(=C\C(=O)Nc2ccc(F)cc2)C(C)(C)c2ccccc21	sPLA2-III inh 31 | sPLA2 confirm 28 | BODIPY interf inactive | 535nm interf DR inactive
OC(c1ccccc1)(c1ccccc1)C1CCN(CCCOc2cccc(F)c2)CC1	none (no result: GRIN3A LBD mod, FAS TE block)
Cc1ccc(C(=O)NC(=S)NNC(=O)c2ccccc2O)cc1	sPLA2-III inh 32 | sPLA2 confirm 37 | BODIPY interf inactive | 535nm interf DR inactive
COc1ccc(NC(=S)NC(NC(=O)c2ccccc2Cl)C(Cl)(Cl)Cl)c([N+](=O)[O-])c1 (configuration not stated)	sPLA2-III inh 27.7 | sPLA2 confirm 34.6 | BODIPY interf 7.2
O=C1c2cccc(NCCCNCCO)c2C(=O)c2cccc(NCCCNCCO)c21	sPLA2-III inh 27 | sPLA2 confirm 25 | BODIPY interf inactive
O=C1NC(=S)NC1=Cc1ccccc1O	sPLA2-III inh 22 | sPLA2 confirm inactive | BODIPY interf inactive
COC(=O)[C@]12C[C@H](CC(=O)N3CCC(c4ccccc4)CC3)C(=O)N(Cc3ccco3)C1=C[C@H](C1CCCC1)O[C@@H]2C	none (no result: GRIN3A LBD mod, FAS TE block)
COc1cc(C=Nn2c(-c3n[nH]c4c3CCC4)n[nH]c2=S)ccc1OCc1ccccc1	none (no result: GRIN3A LBD mod, FAS TE block)
COc1ccc(C2C(C#N)=C(C)NC3=C2C(=O)CC(C)(C)C3)c(OC)c1 (configuration not stated)	none (no result: sPLA2-III inh, ADAM17 inh, ADAM10 inh)
c1ccc(-c2csc(-c3ccc(-c4csnn4)cc3)n2)cc1	sPLA2-III inh 21, GRIN3A LBD mod 19 | sPLA2 confirm inactive | BODIPY interf inactive
O=C(CN(Cc1ccco1)S(=O)(=O)c1ccccc1)N/N=C/c1cccc(O)c1	none
Cc1nc2ccc(C(=O)N3CCN(C(=O)C(Cl)Cl)CC3)cc2n1C1CCCC1	none (no result: GRIN3A LBD mod, FAS TE block)
CCCNC(=S)N(Cc1ccccc1)Cc1nc2ccccc2c(=O)[nH]1	sPLA2-III inh 22 | sPLA2 confirm inactive | BODIPY interf inactive
Cn1nccc1C(=O)N1CCc2ccccc21	sPLA2-III inh 86.9 | sPLA2 confirm inactive | BODIPY interf inactive
O=S1(=O)c2ccc(N3CC[C@H](O)C3)cc2OCCCN1C1CC1	none (no result: GRIN3A LBD mod, FAS TE block)
O=C(Nc1ccc(OC(F)(F)F)cc1)Nc1c(-c2ccc(C(F)(F)F)cc2)nc2ncccn12	none (no result: GRIN3A LBD mod, FAS TE block)
